18 molecules from PubChem BioAssay can be followed below.

Molecules are shown by their SMILES. Unmarked numbers belong to inactive results. How the calls were made is not given here.

The assay deals with Pantothenate synthetase (Mycobacterium tuberculosis (strain ATCC 25618 / H37Rv)) (UniProt P9WIL5). The assay can be described thus: Recombinant Mtb pantothenate synthetase (PanC) inhibitors, coupled enzyme, confirmatory (AID 375).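 Further: 0% = full reaction with vehicle and 100% = no enzyme background.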 The following applies: coupled enzyme assay; at 10 µM, active compounds read high.
Chain of Pantothenate synthetase (Mycobacterium tuberculosis (strain ATCC 25618 / H37Rv)) (P9WIL5 whole entry, looked up): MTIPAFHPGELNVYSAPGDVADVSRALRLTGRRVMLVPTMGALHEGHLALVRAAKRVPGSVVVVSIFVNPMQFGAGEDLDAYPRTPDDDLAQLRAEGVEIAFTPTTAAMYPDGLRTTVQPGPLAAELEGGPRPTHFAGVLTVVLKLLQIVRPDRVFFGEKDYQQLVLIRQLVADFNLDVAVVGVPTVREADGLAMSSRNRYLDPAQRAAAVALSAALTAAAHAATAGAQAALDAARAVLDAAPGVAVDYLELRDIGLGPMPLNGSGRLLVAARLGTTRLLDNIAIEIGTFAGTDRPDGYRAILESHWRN
`COCCn1nnnc1CN1CCC(Cc2ccccc2)CC1`: the inhibition was 0%.

In the case of `COc1cc(S(=O)(=O)n2nnc3ccccc32)c(OC)cc1Cl`, the inhibition is 3%. Consider `COCCN(CCOC)C(=O)c1sc2nc(-c3ccccc3)cn2c1C`, for which the inhibition is 0%. The value for `Cc1ccc(-c2cn3nc(C)c(C)nc3n2)cc1` was 1%; that for `COc1cc2c(C#N)c(N3CCOCC3)nc(N)c2c(N)n1` was 0%. The value for `CCOc1ccc(-n2c(=O)cc(N3CCN(c4ccccc4)CC3)[nH]c2=O)cc1` was 0%. As for `COc1ccc(S(=O)(=O)Cc2ccc(C(=O)N3CCOCC3)o2)cc1`, the inhibition was 7%.

On to `O=C(CN1CCN(c2ccccn2)CC1)N1c2ccccc2CCc2ccccc21`, for which the inhibition is 0%. Next, `C/C(N)=C(/C#N)C(=O)COC(=O)CCSc1ccccc1`: 0%; `Cc1ccccc1Cn1ccc(NC(=O)c2onc(C)c2Cl)n1`: 0%. Next, `Cc1nc2ccccc2c2oc(C(=O)NCc3ccccn3)cc12`: 2%. Take `Cc1cc(C)n(S(=O)(=O)Cc2ccccc2)n1`: the inhibition is 0%. In the case of `CCNc1ccc2c(Cl)cc(=O)oc2c1`, the inhibition is 5%. The value for `Cc1cc(-c2ccccc2)nc(SCc2ccc(C(=O)O)o2)n1` was 0%. The value for `CC(C)OC(=O)c1ccc(OC(=O)c2cccnc2)cc1` was 0%; that for `COC1CCCCC1Nc1cccc(SC)c1` (stereo not drawn) was 0%.

As to `CCN(CC)S(=O)(=O)c1ccc(NC(=O)CN(c2cccc(F)c2)S(C)(=O)=O)cc1`, the inhibition was 3%.

`N#CCCN(Cc1cccnc1)C(=O)Nc1ccc(Cl)c(Cl)c1`: the inhibition is 1%.

In general, inhibition refers to the change of the read-out against control, counted positive when it falls.
